Source: PubChem BioAssay (Tox21)
Records with an inconclusive call do not appear. Where a call stands in place of a potency, no number is given. The source holds several records for some structures; these can differ, active in one and inactive in another. The source made the active and inactive calls. Calls follow the shape of the dose curve; as a rule, active = well fitted curve in the direction sought with a large enough effect in the repeat runs; inconclusive = weak or mixed curves; inactive = no such curve, though single readings can be large; an effect the other way counts as inactive or inconclusive.

Assay: qHTS assay to identify small molecule agonists of the RXR signaling pathway - cell viability counter screen (AID 1159529); also: nearly all actives have a fitted effect of over 50% in size; also: potency is read from the fitted curve at half-maximal effect
Details: RXR-alpha-bla HEK293T viability, CellTiter-Glo, 16 h; series mostly up to 76.8 µM
Method in brief: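 RXR-alpha-UAS-bla HEK 293T cells in medium with 2% charcoal-stripped FBS were preincubated 5 hr, then exposed to compounds for 16 hr at 37 C. Viability was read as CellTiter-Glo luminescence after 30 min at room temperature.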

| SMILES | Potency |
| --- | --- |
| CC(=O)Oc1c(C)c(C)c2c(c1C)CC[C@@](C)(CCC[C@H](C)CCC[C@H](C)CCCC(C)C)O2 | inactive |
| COc1cc([C@H]2Oc3cc([C@H]4Oc5cc(O)cc(O)c5C(=O)[C@@H]4O)ccc3O[C@@H]2CO)ccc1O | inactive |
| CC(=O)Nc1ccc2c(c1)Cc1cc(NC(C)=O)ccc1-2 | inactive |
| CN(C)CCCN1c2ccccc2Sc2ccc(Cl)cc21 | 43.6 µM (active) |
| CC(=O)[C@@]1(O)CC[C@H]2[C@@H]3C[C@H](C)C4=CC(=O)C=C[C@]4(C)[C@@]3(F)[C@@H](O)C[C@@]21C | inactive |
| Cc1ccc([N+](=O)[O-])c(C)c1 | 24.6 µM (active) and inactive |
| C=CC(C)(O)CCC=C(C)C (stereo unspecified) | inactive |

Assay: qHTS assay to identify small molecule antagonists of the retinoid acid receptor (RAR) signaling pathway - cell viability counter screen (AID 1159551); also: nearly all actives have a fitted effect of over 35% in size
Details: C3RL4 cells viability, ATP luminescence (CellTiter-Glo), 6 h; series mostly up to 92.4 µM
Method in brief: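 Cytotoxicity counter screen: ATP content quantified by CellTiter-Glo luminescence in C3RL4 cells treated 6 hr at 37 C with compound and retinol (1 uM final). Cells plated at 1,000/well and cultured overnight before dosing.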

| SMILES | Potency |
| --- | --- |
| CN(Cc1cnc2nc(N)nc(N)c2n1)c1ccc(C(=O)N[C@@H](CCC(=O)O)C(=O)O)cc1 | inactive |
| O=[Se](O)O | inactive |
| CC/C=C\C/C=C\C/C=C\CCCCCCCC(=O)O | inactive |
| CC(=O)[C@H]1CC[C@H]2[C@@H]3CC=C4C[C@@H](O)CC[C@]4(C)[C@H]3CC[C@]12C | inactive |
